According to PubChem BioAssay AID504378 (National Center for Advancing Translational Sciences (NCATS), 2011):
Inconclusive results are not listed. Active and inactive are the calls of the source. Calls come from the whole dose curve; as a rule, active = well fitted curve in the direction sought with a large enough effect; inconclusive = small, poorly fitted or top-dose-only effect, or another doubt; inactive = no such curve, though single readings can be large or run the other way.

Test: qHTS Assay for Compounds Blocking the Interaction Between CBF-beta and RUNX1 for the Treatment of Acute Myeloid Leukemia: SAR for Probe with Orthogonal Assay
Settings: ME-1 cells viability, ATPlite luminescence, 48 h; series mostly up to 82.4 µM; activity change, negative = inhibition: at the top concentration
Text: NIH Chemical Genomics Center [NCGC] NIH Molecular Libraries Probe Production centers Network [MLPCN] MLPCN Grant: X01MH083259-01 Assay Submitter (PI): Paul Liu NCGC Assay Overview: Core Binding Factor (CBF) abnormalities are associated with 20-25% of all acute myeloid leukemias (AML), of which 5-10% are further sub classified as acute myelomonocytic leukemia with eosinophilia, also known as M4Eo in the FAB classification scheme. This subtype of leukemia is usually associated with chromosome 16 inversion (p13:q22). Chromosome 16 inversion results in formation of the fusion oncogene CBFB-MYH11, which encodes the fusion protein CBF-beta-SMMHC. […] It has been hypothesized that the interference of CBF-beta and RUNX1 binding could have therapeutic implications for patients with CBF mediated leukemias. We developed a CBF-beta and RUNX1 binding assay in AlphaScreenTM format and optimized it for high throughput screening to search for inhibitors. The goal of this project is to screen MLPCN's compound collection (MLSMR) for identifying the inhibitors of the interaction between CBF-beta and RUNX1 proteins as research probes. If these probes work well in the animal models, the ultimate goal of this project is to development a new drug treatment for this disease. This assay can not be used to assess how apparent inhibitors interfere with protein binding, and whether inhibitors specifically bind to either protein. Disruption of this protein-protein interaction, through any mechanism, is the intended target activity. The present data set was run to confirm the activity of hits from the primary screen using an orthogonal assay technology for measuring protein-protein interaction disruption.
NCGC Assay protocol: ME-1 suspension cells were grown in T225 flasks to 80% density under a standard cell culture condition (ATCC) using Dulbecco's Modified Eagle Medium (DMEM) + 10% fetal bovine serum, harvested in OPTI-MEM (phenol free) + 10% FBS. Seeded at 500 cells/well in 5uL medium into 1536-well white solid-bottom plates using Multidrop Combi dispenser, and incubated the plates at 37 C with 5% CO2 and 95% humidity for 2 hours prior to pinning compound. Subsequently, 23 nL/well compound solutions or DMSO controls were dispensed to the assay plates via a pintool workstation. Plates were then transferred to 37 C with 5% CO2 and 95% humidity for 48 hours, and then ATP content was measured following the addition of 4uL/well of ATPlite reagent and a 20 min incubation on a ViewLux plate reader. Keywords: MLSMR, MLPCN, NIH Roadmap, qHTS, NCGC, Core binding factor, CBF, CBF-beta, Acute myeloid leukemia

| Structure (SMILES) | activity change, negative = inhibition | outcome |
| --- | --- | --- |
| NCCCC(=O)Nc1ccc(Cl)cc1C(=O)c1ccc[nH]1 | -11% (inactive) | – |
| N[C@H](C(=O)Nc1ccc(Cl)cc1C(=O)c1ccc[nH]1)c1ccccc1 | -6.2% (inactive) | – |
| O=C(c1ccc[nH]1)c1cc(Cl)ccc1NC(=O)[C@@H]1CCCN1 | 21.2% (inactive) | – |
| NCCCC[C@H](N)C(=O)Nc1ccc(Cl)cc1C(=O)c1ccc[nH]1 | -3.67% (inactive) | – |
| NCC(=O)Nc1ccc(Cl)cc1C(=O)c1ccc[nH]1 | – | inactive |
| C[C@H](N)C(=O)Nc1ccc(Cl)cc1C(=O)c1ccc[nH]1 | -17.6% (inactive) | – |
| CC(=O)Nc1ccc(Cl)cc1C(=O)c1ccc[nH]1 | -5.24% (inactive) | – |
| NC(=O)C[C@H](N)C(=O)Nc1ccc(Cl)cc1C(=O)c1ccc[nH]1 | -25.5% (inactive) | – |
| NCCCCC(=O)Nc1ccc(Cl)cc1C(=O)c1ccc[nH]1 | -42.2% (inactive) | – |
| N[C@H](Cc1ccccc1)C(=O)Nc1ccc(Cl)cc1C(=O)c1ccc[nH]1 | -12.2% (inactive) | – |
| Nc1ccc(Cl)cc1C(=O)c1ccc[nH]1 | 1.45% (inactive) | – |
| N[C@@H](CC(=O)O)C(=O)Nc1ccc(Cl)cc1C(=O)c1ccc[nH]1 | -15% (inactive) | – |
| NC(N)=NCCC[C@H](N)C(=O)Nc1ccc(Cl)cc1C(=O)c1ccc[nH]1 | 7.87% (inactive) | – |
| CCc1sc(N)nc1-c1ccc(OC)cc1 | 6.57% [at 41 µM] (inactive) | – |
| CC(C)(N)C(=O)Nc1ccc(Cl)cc1C(=O)c1ccc[nH]1 | 0.648% (inactive) | – |
| CNCC(=O)Nc1ccc(Cl)cc1C(=O)c1ccc[nH]1 | -4.39% (inactive) | – |
| CCC(=O)Nc1ccc(Cl)cc1C(=O)c1ccc[nH]1 | 1.35% (inactive) | – |
| CN(C)CC(=O)Nc1ccc(Cl)cc1C(=O)c1ccc[nH]1 | -14.1% (inactive) | – |
| C[C@@H](N)C(=O)Nc1ccc(Cl)cc1C(=O)c1ccc[nH]1 | 6.1% (inactive) | – |
| CC(C)[C@H](N)C(=O)Nc1ccc(Cl)cc1C(=O)c1ccc[nH]1 | -7.1% (inactive) | – |
| CNCc1nc(-c2ccc[nH]2)c2cc(Cl)ccc2n1 | 28% (inactive) | – |
| N[C@@H](CCC(=O)O)C(=O)Nc1ccc(Cl)cc1C(=O)c1ccc[nH]1 | -16.9% (inactive) | – |
| NCCC(=O)Nc1ccc(Cl)cc1C(=O)c1ccc[nH]1 | 3.25% (inactive) | – |
| N[C@@H](Cc1ccccc1)C(=O)Nc1ccc(Cl)cc1C(=O)c1ccc[nH]1 | 3.46% (inactive) | – |
| N[C@@H](CO)C(=O)Nc1ccc(Cl)cc1C(=O)c1ccc[nH]1 | -12.7% (inactive) | – |
